Results published in PubChem BioAssay (EPA / NIEHS).
Where “and” joins values, the source holds several entries; their conditions need not be identical. Equal entries are not always repeated. A structure can be active in one record and inactive in another. Calls of active or inactive are those of the source. How the source made its calls: active means hit-call score of the fitted dose curve at least 0.9, where 1 is the maximum; inactive means score below 0.9.

What was measured:
Details in all cases: mRNA level, 48 h; actives raise or lower the signal
[1] = read-out: JUN Transcription Factor, JUN (gene 3725); assay: LTEA_HepaRG_JUN: Life Technologies and Expression Analysis (LTEA) Assay for JUN Transcription Factor using HepaRG (AID 2283513)
In short: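 Human HepaRG liver cells receive test chemicals in 0.5% DMSO for 48 h across an eight-point range topping at 100 uM. Expression changes in JUN are scored in both directions against the DMSO vehicle.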

[2] = read-out: Lipase C (LIPC), LIPC (gene 3990); assay: LTEA_HepaRG_LIPC: Life Technologies and Expression Analysis (LTEA) Assay for Lipase C (LIPC) using HepaRG (AID 2283514)
In short: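 Read-out is LIPC transcript level by TaqMan qRT-PCR, normalized to three housekeeping genes, after 48 h chemical treatment of human HepaRG liver cells. Curves span eight concentrations topping at 100 uM; activity in either direction scored relative to 0.5% DMSO.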

[3] = read-out: Lipoprotein lipase (LPL), LPL (gene 4023); assay: LTEA_HepaRG_LPL: Life Technologies and Expression Analysis (LTEA) Assay for Lipoprotein lipase (LPL) using HepaRG (AID 2283515)
In short: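 Read-out is LPL transcript level by qRT-PCR, normalized to three housekeeping genes and fitted bidirectionally against the DMSO control. Human HepaRG cells received chemicals for 48 h at up to 100 uM.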

[4] = read-out: MicroRNA 122 (MIR122), gene 406906; assay: LTEA_HepaRG_MIR122: Life Technologies and Expression Analysis (LTEA) Assay for MicroRNA 122 (MIR122) using HepaRG (AID 2283516); further: the transcript read is the microRNA miR-122
In short: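 HepaRG, 48 h exposure, 8-pt half-log from 100 uM, 0.5% DMSO; TaqMan qRT-PCR; bidirectional fit vs DMSO.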

[5] = read-out: matrix metalloproteinase-10 (MMP10), MMP10 (gene 4319); assay: LTEA_HepaRG_MMP10: Life Technologies and Expression Analysis (LTEA) Assay for matrix metalloproteinase-10 (MMP10) using HepaRG (AID 2283517)
In short: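 Gain or loss of MMP10 mRNA is fitted relative to the 0.5% DMSO vehicle. The human hepatic line HepaRG receives a 48-hour serum-free exposure, in duplicate, with a maximum concentration of 100 uM.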

MYC, MYC (gene 4609) = assay: LTEA_HepaRG_MYC: Life Technologies and Expression Analysis (LTEA) Assay for MYC using HepaRG (AID 2283518)
In short: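 Differentiated HepaRG cells exposed 48 h in serum-free induction medium to 8 concentrations (top 100 uM, half-log steps; 0.5% DMSO), duplicate. MYC mRNA measured by Fluidigm qRT-PCR, normalized to ACTB, GAPDH, POLR2A; bidirectional fit versus DMSO.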

[6] = read-out: matrix metalloproteinase-3 (MMP3), MMP3 (gene 4314); assay: LTEA_HepaRG_MMP3: Life Technologies and Expression Analysis (LTEA) Assay for matrix metalloproteinase-3 (MMP3) using HepaRG (AID 2283519)
In short: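 HepaRG, human; 48 h dosing, 8 conc. (max 100 uM, half-log), duplicate, 0.5% DMSO. Readout: MMP3 transcript by Fluidigm TaqMan qRT-PCR, ACTB/GAPDH/POLR2A-normalised. Gain or loss fitted vs DMSO.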

[7] = read-out: Paternally Expressed 10 (PEG10), PEG10 (gene 23089); assay: LTEA_HepaRG_PEG10: Life Technologies and Expression Analysis (LTEA) Assay for Paternally Expressed 10 (PEG10) using HepaRG (AID 2283520);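 on AC50: PEG10 transcript by qRT-PCR normalised to ACTB GAPDH and POLR2A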
In short: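 Chemicals tested on HepaRG cells for 48 h, highest concentration 100 uM. PEG10 expression assessed by qRT-PCR relative to DMSO control.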

[8] = read-out: Nuclear factor NF-kappa-B p105 subunit (Homo sapiens) (UniProt P19838); assay: LTEA_HepaRG_NFKB1: Life Technologies and Expression Analysis (LTEA) Assay for Nuclear Factor Kappa B Subunit 1 (NFKB1) using HepaRG (AID 2283521)
In short: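 NFKB1 transcript was measured by TaqMan qRT-PCR on Fluidigm arrays, normalised to three housekeeping genes and fitted in both directions against 0.5% DMSO. HepaRG cells were dosed in duplicate for 48 h in serum-free induction medium, eight half-log steps from 100 uM.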

[9] = read-out: Phosphatase and tensin (PTEN), PTEN (gene 5728); assay: LTEA_HepaRG_PTEN: Life Technologies and Expression Analysis (LTEA) Assay for Phosphatase and tensin (PTEN) using HepaRG (AID 2283523)
In short: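 Read-out is PTEN transcript level by multiplexed TaqMan qRT-PCR after 48 h chemical treatment of human HepaRG cultures in serum-free induction medium. Concentrations spanned 100 uM downward in half-log steps, 0.5% DMSO throughout; activity fitted in both directions against vehicle.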

[10] = read-out: solute carrier (SLC22A1), SLC22A1 (gene 6580); assay: LTEA_HepaRG_SLC22A1: Life Technologies and Expression Analysis (LTEA) Assay for solute carrier (SLC22A1) using HepaRG (AID 2283524)
In short: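 HepaRG (human liver line), 48 h dosing in serum-free induction medium; 8 conc., half-log down from 100 uM, 0.5% DMSO vehicle, duplicates. Endpoint: SLC22A1 mRNA, qRT-PCR, housekeeping-normalized; gain/loss fit vs DMSO.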

[11] = read-out: Pyruvate Dehydrogenase Kinase 4 (PDK4), PDK4 (gene 5166); assay: LTEA_HepaRG_PDK4: Life Technologies and Expression Analysis (LTEA) Assay for Pyruvate Dehydrogenase Kinase 4 (PDK4) using HepaRG (AID 2283525)
In short: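 In this multiplexed human HepaRG expression assay, cells are treated 48 h with test chemicals across an eight-point range starting at 100 uM. PDK4 mRNA changes, normalized to ACTB/GAPDH/POLR2A, are fitted in both directions relative to vehicle.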

[12] = read-out: NAD(P)H dehydrogenase [quinone] 1 (NQO1), NQO1 (gene 1728); assay: LTEA_HepaRG_NQO1: Life Technologies and Expression Analysis (LTEA) Assay for NAD(P)H dehydrogenase [quinone] 1 (NQO1) using HepaRG (AID 2283526)
In short: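 Human HepaRG hepatic cells received chemicals for 48 h in serum-free induction medium with 0.5% DMSO, up to 100 uM. Expression was assessed by TaqMan qRT-PCR against housekeeping controls and fitted bidirectionally against DMSO.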

[13] = read-out: Nuclear factor erythroid 2-related factor 2 (Homo sapiens) (UniProt Q16236); assay: LTEA_HepaRG_NFE2L2: Life Technologies and Expression Analysis (LTEA) Assay for Nuclear factor erythroid 2-related factor 2 (NFE2L2) Transcription Factor using HepaRG (AID 2283527)
In short: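 Transcript level of NFE2L2 is the read-out, measured by microfluidic TaqMan qRT-PCR and normalized to three housekeeping genes. Human HepaRG cultures received test chemical for 48 h at up to 100 uM in half-log steps. Gain or loss of signal is fitted relative to 0.5% DMSO.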

[14] = read-out: succinate dehydrogenase complex iron sulfur subunit B (SDHB), SDHB (gene 6390); assay: LTEA_HepaRG_SDHB: Life Technologies and Expression Analysis (LTEA) Assay for succinate dehydrogenase complex iron sulfur subunit B (SDHB) using HepaRG (AID 2283528)
In short: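 SDHB transcript level read by TaqMan qRT-PCR, housekeeping-normalised (ACTB, GAPDH, POLR2A), after 48 h chemical treatment of plated HepaRG cells; eight concentrations top 100 uM, half-log steps, 0.5% DMSO, duplicates; fitted both directions against DMSO.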

[15] = read-out: Signal transducer and activator of transcription 3 (Homo sapiens) (UniProt P40763); assay: LTEA_HepaRG_STAT3: Life Technologies and Expression Analysis (LTEA) Assay for Signal transducer and activator of transcription (STAT3) using HepaRG (AID 2283529)
In short: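 Read-out is STAT3 mRNA level by qRT-PCR, normalized to three housekeeping genes, in human HepaRG liver cells treated for 48 h. Concentrations ran from 100 uM downward in half-log steps; curves were fitted for gain or loss relative to 0.5% DMSO.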

[16] = read-out: sulfotransferase 2A1 (SULT2A1), SULT2A1 (gene 6822); assay: LTEA_HepaRG_SULT2A1: Life Technologies and Expression Analysis (LTEA) Assay for sulfotransferase 2A1 (SULT2A1) using HepaRG (AID 2283531)
In short: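 HepaRG human liver cells, 48 h exposure in serum-free induction medium to 8 half-log concentrations topping at 100 µM (0.5% DMSO), duplicate wells. SULT2A1 mRNA measured by TaqMan qRT-PCR, normalized to ACTB/GAPDH/POLR2A; bidirectional fit against DMSO.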

[17] = read-out: Transforming Growth Factor (TGFA), TGFA (gene 7039); assay: LTEA_HepaRG_TGFA: Life Technologies and Expression Analysis (LTEA) Assay for Transforming Growth Factor (TGFA) using HepaRG (AID 2283532)
In short: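 HepaRG (human liver line), 48 h exposure, 8 conc. half-log down from 100 uM, 0.5% DMSO vehicle, duplicates; serum-free induction medium. TGFA mRNA by TaqMan qRT-PCR, ACTB/GAPDH/POLR2A normalization; gain/loss fit vs DMSO.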

[18] = read-out: solute carrier (SLCO1B1), SLCO1B1 (gene 10599); assay: LTEA_HepaRG_SLCO1B1: Life Technologies and Expression Analysis (LTEA) Assay for solute carrier (SLCO1B1) using HepaRG (AID 2283530)
In short: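 Differentiated human HepaRG cells were exposed for 48 h in serum-free induction medium to eight half-log concentrations, top 100 uM, in 0.5% DMSO. SLCO1B1 mRNA was measured by qRT-PCR, normalized to ACTB, GAPDH and POLR2A, and fitted bidirectionally against DMSO.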

[19] = read-out: Protein phosphatase 2A (PPP2R4), PTPA (gene 5524); assay: LTEA_HepaRG_PPP2R4: Life Technologies and Expression Analysis (LTEA) Assay for Protein phosphatase 2A (PPP2R4) using HepaRG (AID 2283522)
In short: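 Gene-expression endpoint in HepaRG hepatic cells: 48 h treatment across eight half-log concentrations up to 100 uM in 0.5% DMSO. PPP2R4 mRNA by qRT-PCR, normalized to three endogenous control genes.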

Measured: AC50

Nuclear factor erythroid 2-related factor 2 (Homo sapiens), sequence (Q16236 whole entry, looked up): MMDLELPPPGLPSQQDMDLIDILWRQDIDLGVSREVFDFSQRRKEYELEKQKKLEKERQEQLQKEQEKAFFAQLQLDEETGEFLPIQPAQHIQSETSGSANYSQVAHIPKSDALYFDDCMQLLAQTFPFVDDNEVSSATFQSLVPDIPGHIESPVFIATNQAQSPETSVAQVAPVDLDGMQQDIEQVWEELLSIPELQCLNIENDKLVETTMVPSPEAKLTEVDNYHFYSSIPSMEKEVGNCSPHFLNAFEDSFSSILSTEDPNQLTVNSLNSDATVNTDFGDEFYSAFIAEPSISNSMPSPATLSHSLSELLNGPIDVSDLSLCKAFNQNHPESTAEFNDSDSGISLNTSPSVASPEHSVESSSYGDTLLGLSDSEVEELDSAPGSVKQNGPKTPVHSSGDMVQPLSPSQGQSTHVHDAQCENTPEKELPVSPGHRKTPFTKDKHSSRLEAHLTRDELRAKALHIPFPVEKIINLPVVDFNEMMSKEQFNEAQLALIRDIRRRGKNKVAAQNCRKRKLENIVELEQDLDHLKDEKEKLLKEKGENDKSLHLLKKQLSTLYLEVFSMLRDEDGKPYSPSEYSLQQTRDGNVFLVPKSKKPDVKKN
Signal transducer and activator of transcription 3 (Homo sapiens), sequence (P40763 whole entry, looked up): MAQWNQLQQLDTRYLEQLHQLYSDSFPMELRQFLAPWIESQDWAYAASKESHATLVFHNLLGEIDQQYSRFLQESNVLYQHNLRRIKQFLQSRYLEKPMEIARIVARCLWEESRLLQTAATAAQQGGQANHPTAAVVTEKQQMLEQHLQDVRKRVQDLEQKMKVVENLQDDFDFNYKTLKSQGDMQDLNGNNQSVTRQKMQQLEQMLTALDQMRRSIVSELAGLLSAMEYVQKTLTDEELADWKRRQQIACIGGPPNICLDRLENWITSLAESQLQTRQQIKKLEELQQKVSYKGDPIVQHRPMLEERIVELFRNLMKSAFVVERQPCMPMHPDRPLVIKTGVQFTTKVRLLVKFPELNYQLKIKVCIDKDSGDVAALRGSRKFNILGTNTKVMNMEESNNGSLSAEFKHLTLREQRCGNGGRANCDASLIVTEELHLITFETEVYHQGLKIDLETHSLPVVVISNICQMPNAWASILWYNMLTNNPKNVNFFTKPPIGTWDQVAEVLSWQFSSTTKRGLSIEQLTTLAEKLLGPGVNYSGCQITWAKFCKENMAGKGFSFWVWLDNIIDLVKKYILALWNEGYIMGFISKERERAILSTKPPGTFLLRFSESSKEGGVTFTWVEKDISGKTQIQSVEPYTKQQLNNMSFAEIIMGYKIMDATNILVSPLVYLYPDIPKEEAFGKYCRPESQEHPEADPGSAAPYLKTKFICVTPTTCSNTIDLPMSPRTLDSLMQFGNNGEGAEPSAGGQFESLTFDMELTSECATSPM
Nuclear factor NF-kappa-B p105 subunit (Homo sapiens), sequence (P19838 whole entry, looked up): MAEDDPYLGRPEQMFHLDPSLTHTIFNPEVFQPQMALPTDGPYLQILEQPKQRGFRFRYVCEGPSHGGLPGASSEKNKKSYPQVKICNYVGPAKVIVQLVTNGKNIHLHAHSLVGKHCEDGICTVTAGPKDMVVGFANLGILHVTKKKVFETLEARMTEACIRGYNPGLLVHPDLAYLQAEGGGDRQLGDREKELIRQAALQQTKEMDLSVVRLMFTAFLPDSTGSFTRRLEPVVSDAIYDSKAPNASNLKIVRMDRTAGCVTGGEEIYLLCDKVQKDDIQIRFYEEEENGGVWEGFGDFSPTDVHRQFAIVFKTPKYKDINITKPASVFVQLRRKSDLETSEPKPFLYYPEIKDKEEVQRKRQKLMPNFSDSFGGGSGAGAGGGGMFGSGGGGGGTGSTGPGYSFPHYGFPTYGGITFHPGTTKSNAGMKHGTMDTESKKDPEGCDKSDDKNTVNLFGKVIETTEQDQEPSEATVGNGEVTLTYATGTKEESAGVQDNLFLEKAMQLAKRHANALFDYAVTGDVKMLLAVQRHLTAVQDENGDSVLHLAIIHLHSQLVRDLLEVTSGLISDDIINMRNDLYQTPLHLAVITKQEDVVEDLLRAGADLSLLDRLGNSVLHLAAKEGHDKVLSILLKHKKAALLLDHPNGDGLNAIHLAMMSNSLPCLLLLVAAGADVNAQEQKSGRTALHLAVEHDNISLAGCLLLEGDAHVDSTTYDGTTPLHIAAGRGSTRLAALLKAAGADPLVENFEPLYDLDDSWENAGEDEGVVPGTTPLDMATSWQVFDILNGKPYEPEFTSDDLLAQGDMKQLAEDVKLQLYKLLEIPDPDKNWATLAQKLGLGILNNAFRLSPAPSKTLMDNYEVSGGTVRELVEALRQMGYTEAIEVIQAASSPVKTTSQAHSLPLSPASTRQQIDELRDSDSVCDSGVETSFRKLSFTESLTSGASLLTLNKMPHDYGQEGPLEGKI

CC(C)N(C(=O)COc1nnc(C(F)(F)F)s1)c1ccc(F)cc1
active: [7] 22.2 µM | [10] 39.5 µM | [16] 13.8 µM
not listed: [18] | [19]
inactive: all other assays above

O=[N+]([O-])c1c(Cl)c(Cl)c(Cl)c(Cl)c1Cl
active: [6] 50 µM | [7] 69.8 µM
not listed: [19]
inactive: all other assays above

CCc1ccc(C(=O)NN(C(=O)c2cc(C)cc(C)c2)C(C)(C)C)cc1
not listed: [18] | [19]
inactive: all other assays above

CCC(C)(NC(=O)c1cc(Cl)c(C)c(Cl)c1)C(=O)CCl (stereo unspecified)
active: [2] 50.2 µM | [3] 90.1 µM | [4] 75.5 µM | [5] 50.2 µM | MYC, MYC (gene 4609) 50.2 µM | [7] 59.2 µM | [9] 90.8 µM | [10] 82.9 µM | [12] 79.8 µM | [16] 79.5 µM
inactive: [1] | [6] | [8] | [11] | [13] | [14] | [15] | [17]

Oc1cc(Cl)ccc1Oc1ccc(Cl)cc1Cl
inactive: [1] | [2] | [3] | [4] | [5] | MYC, MYC (gene 4609) | [6] | [7] | [8] | [19] | [9] | [10] | [11] | [12] | [13] | [14] | [15] | [16] | [17]
active: [2] 78.7 µM | [3] 86.4 nM and 51 µM | [4] 82.3 µM | [5] 89 µM | MYC, MYC (gene 4609) 83.5 µM | [6] 51 µM | [7] 51 µM | [10] 86 µM | [11] 82 µM and 88.4 µM
